Reference: PubChem BioAssay (NCATS)
Inconclusive results are not listed. The source made the active and inactive calls. Calls come from the whole dose curve; as a rule, active = well fitted inhibition curve with a large enough effect; inconclusive = small, poorly fitted or top-dose-only effect; inactive = flat fitted curve, though single readings scatter.

Experiments:
Test in all cases: qHTS profiling for inhibitors of Plasmodium falciparum proliferation (AID 504749); note: nearly all actives have a fitted effect of over 60% in size
CP252 = settings: P. falciparum in erythrocytes, SYBR Green DNA, 72 h; series mostly up to 12.8 µM
How it was run: (§1)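 SYBR Green fluorescence of parasite DNA, read after lysis and overnight dark incubation, measured growth over 72 h in erythrocyte culture at 0.3% parasitemia and 2.5% hematocrit. Data normalised to DMSO and 0.29 uM artemisinin, with plate-drift correction.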

CP256 = settings: P. falciparum in erythrocytes, SYBR Green DNA, 72 h; series mostly up to 12.8 µM
How it was run: as §1

CP260 = settings: P. falciparum in erythrocytes, SYBR Green DNA, 72 h; series mostly up to 12.8 µM
How it was run: as §1

CP262 = settings: P. falciparum in erythrocytes, SYBR Green DNA, 72 h; series mostly up to 12.8 µM
How it was run: as §1

CP265 = settings: P. falciparum in erythrocytes, SYBR Green DNA, 72 h; series mostly up to 12.8 µM
How it was run: as §1

CP266 = settings: P. falciparum in erythrocytes, SYBR Green DNA, 72 h; series mostly up to 28.7 µM
How it was run: as §1

CP268 = settings: P. falciparum in erythrocytes, SYBR Green DNA, 72 h; series mostly up to 12.8 µM
How it was run: as §1

CP269 = settings: P. falciparum in erythrocytes, SYBR Green DNA, 72 h; series mostly up to 12.8 µM
How it was run: as §1

CP286 = settings: P. falciparum in erythrocytes, SYBR Green DNA, 72 h; series mostly up to 12.8 µM
How it was run: as §1

CP291 = settings: P. falciparum in erythrocytes, SYBR Green DNA, 72 h; series mostly up to 12.8 µM
How it was run: as §1

CP297 = settings: P. falciparum in erythrocytes, SYBR Green DNA, 72 h; series mostly up to 12.8 µM
How it was run: as §1

CP305 = settings: P. falciparum in erythrocytes, SYBR Green DNA, 72 h; series mostly up to 12.8 µM
How it was run: as §1

CP315 = settings: P. falciparum in erythrocytes, SYBR Green DNA, 72 h; series mostly up to 12.8 µM
How it was run: as §1

CP325 = settings: P. falciparum in erythrocytes, SYBR Green DNA, 72 h; series mostly up to 12.8 µM
How it was run: as §1

CP329 = settings: P. falciparum in erythrocytes, SYBR Green DNA, 72 h; series mostly up to 12.8 µM
How it was run: as §1

CP335 = settings: P. falciparum in erythrocytes, SYBR Green DNA, 72 h; series mostly up to 12.8 µM
How it was run: as §1

DFO2036 = settings: P. falciparum in erythrocytes, SYBR Green DNA, 72 h; series mostly up to 12.8 µM
How it was run: as §1

DIV14 = settings: P. falciparum in erythrocytes, SYBR Green DNA, 72 h; series mostly up to 12.8 µM
How it was run: as §1

DIV17 = settings: P. falciparum in erythrocytes, SYBR Green DNA, 72 h; series mostly up to 12.8 µM
How it was run: as §1

DIV30 = settings: P. falciparum in erythrocytes, SYBR Green DNA, 72 h; series mostly up to 12.8 µM
How it was run: as §1

Dd2 = settings: P. falciparum in erythrocytes, SYBR Green DNA, 72 h; series mostly up to 12.8 µM
How it was run: as §1

ECU = settings: P. falciparum in erythrocytes, SYBR Green DNA, 72 h; series mostly up to 12.8 µM
How it was run: as §1

FAB9 = settings: P. falciparum in erythrocytes, SYBR Green DNA, 72 h; series mostly up to 12.8 µM
How it was run: as §1

GB4 = settings: P. falciparum in erythrocytes, SYBR Green DNA, 72 h; series mostly up to 12.8 µM
How it was run: as §1

HB3 = settings: P. falciparum in erythrocytes, SYBR Green DNA, 72 h; series mostly up to 12.8 µM
How it was run: as §1

ICS = settings: P. falciparum in erythrocytes, SYBR Green DNA, 72 h; series mostly up to 12.8 µM
How it was run: as §1

JCK = settings: P. falciparum in erythrocytes, SYBR Green DNA, 72 h; series mostly up to 12.8 µM
How it was run: as §1

N140 = settings: P. falciparum in erythrocytes, SYBR Green DNA, 72 h; series mostly up to 12.8 µM
How it was run: as §1

P93_24 = settings: P. falciparum in erythrocytes, SYBR Green DNA, 72 h; series mostly up to 12.8 µM
How it was run: as §1

P94_40 = settings: P. falciparum in erythrocytes, SYBR Green DNA, 72 h; series mostly up to 12.8 µM
How it was run: as §1

PAD = settings: P. falciparum in erythrocytes, SYBR Green DNA, 72 h; series mostly up to 12.8 µM
How it was run: as §1

PC15 = settings: P. falciparum in erythrocytes, SYBR Green DNA, 72 h; series mostly up to 12.8 µM
How it was run: as §1

PC26 = settings: P. falciparum in erythrocytes, SYBR Green DNA, 72 h; series mostly up to 12.8 µM
How it was run: as §1

PC49 = settings: P. falciparum in erythrocytes, SYBR Green DNA, 72 h; series mostly up to 12.8 µM
How it was run: as §1

SC27B = settings: P. falciparum in erythrocytes, SYBR Green DNA, 72 h; series mostly up to 12.8 µM
How it was run: as §1

TAB109 = settings: P. falciparum in erythrocytes, SYBR Green DNA, 72 h; series mostly up to 12.8 µM
How it was run: as §1

TAB113 = settings: P. falciparum in erythrocytes, SYBR Green DNA, 72 h; series mostly up to 12.8 µM
How it was run: as §1

TAB165 = settings: P. falciparum in erythrocytes, SYBR Green DNA, 72 h; series mostly up to 12.8 µM
How it was run: as §1

W2 = settings: P. falciparum in erythrocytes, SYBR Green DNA, 72 h; series mostly up to 12.8 µM
How it was run: as §1

Measured: Potency

C/C=C\C(=O)N(CC)c1ccccc1C
inactive: CP252 | CP256 | CP260 | CP262 | CP265 | CP266 | CP268 | CP269 | CP286 | CP291 | CP297 | CP305 | CP315 | CP325 | CP329 | CP335 | DFO2036 | DIV14 | DIV17 | DIV30 | Dd2 | ECU | FAB9 | GB4 | HB3 | ICS | JCK | N140 | P93_24 | P94_40 | PAD | PC15 | PC26 | PC49 | SC27B | TAB109 | TAB113 | TAB165 | W2
